PubChem BioAssay (EPA / NIEHS)
Inconclusive results are not listed. Calls of active or inactive are those of the source. How the source made its calls: active means hit-call score of the fitted dose curve at least 0.9, where 1 is the maximum; inconclusive means response in the unintended direction; inactive means score below 0.9.

Tests used:
[1] = biological target: rat Neurokinin-1 Receptor (NK1), Tacr1 (gene 24807) (UniProt P14600); assay: NVS_GPCR_rNK1: NovaScreen (NVS) G Protein-Coupled Receptor Assay for rat Neurokinin-1 Receptor (NK1) (AID 2283309)
Outline: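 Rat submaxillary gland membranes; radioligand displacement read by filter-based scintillation counting after 1 h. Primary screen in duplicate at 25 uM; actives retested in concentration series; loss of binding fitted versus DMSO.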

[2] = biological target: rat Neurokinin-3 Receptor (NK3), Tacr3 (gene 24808) (UniProt P16177); assay: NVS_GPCR_rNK3: NovaScreen (NVS) G Protein-Coupled Receptor Assay for rat Neurokinin-3 Receptor (NK3) (AID 2283310)
Outline: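 Rat cortical membranes; radioligand binding with filtration and scintillation counting, 2 h after dosing. Primary screen in duplicate at 25 uM, then concentration-response up to 50 uM; loss of binding signal relative to DMSO.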

[3] = biological target: rat Opioid Receptor, Non-selective Sodium (Na+) Binding, Oprm1 (gene 25601) (UniProt P33535); assay: NVS_GPCR_rOpiate_NonSelectiveNa: NovaScreen (NVS) G Protein-Coupled Receptor Assay for rat Opioid Receptor, Non-selective Sodium (Na+) Binding (AID 2283311)
Outline: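 Rat forebrain membranes, radioligand displacement with filter scintillation counting, 1.5 h incubation. Screened in duplicate at 25 µM; hits then run in concentration-response up to 50 µM; loss of binding fitted versus DMSO.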

[4] = biological target: rat Opioid Receptor, Non-selective Binding, Oprm1 (gene 25601) (UniProt P33535); assay: NVS_GPCR_rOpiate_NonSelective: NovaScreen (NVS) G Protein-Coupled Receptor Assay for rat Opioid Receptor, Non-selective Binding (AID 2283318)
Outline: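 Rat forebrain membranes, cell-free radioligand binding with filter-based scintillation counting, read 1.5 h after dosing. Primary screen in duplicate at 25 uM; actives retested in concentration series. Loss of signal versus DMSO baseline scored.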

[5] = biological target: Voltage-dependent N-type calcium channel subunit alpha-1B (Rattus norvegicus) (UniProt Q02294); assay: NVS_IC_rCaChN: NovaScreen (NVS) Ion Channel Assay for rat Calcium Channel, Type N (CaChN) (AID 2283317)
[6] = biological target: rat Vasopressin 1 Receptor (V1), Avpr1a (gene 25107) (UniProt P30560); assay: NVS_GPCR_rV1: NovaScreen (NVS) G Protein-Coupled Receptor Assay for rat Vasopressin 1 Receptor (V1) (AID 2283316)
Outline: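 Radioligand binding on rat liver membranes, 1.5 h incubation, filter-based scintillation counting. Single 25 uM screen in duplicate; chemicals meeting threshold (e.g. 30% inhibition) run in concentration-response up to 50 uM.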

[7] = biological target: rat Somatostatin Receptor (SST), Sstr1 (gene 25033) (UniProt P28646); assay: NVS_GPCR_rSST: NovaScreen (NVS) G Protein-Coupled Receptor Assay for rat Somatostatin Receptor (SST) (AID 2283314)
Outline: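 Rat forebrain membranes; radioligand displacement read by filter-based scintillation counting 1 h after dosing. Primary screen in duplicate at 25 uM. Actives (e.g., 30% inhibition) were rerun as concentration-response to 50 uM max and fitted against DMSO.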

Chain of rat Opioid Receptor, Non-selective Binding, Oprm1 (gene 25601) (P33535 whole entry, looked up): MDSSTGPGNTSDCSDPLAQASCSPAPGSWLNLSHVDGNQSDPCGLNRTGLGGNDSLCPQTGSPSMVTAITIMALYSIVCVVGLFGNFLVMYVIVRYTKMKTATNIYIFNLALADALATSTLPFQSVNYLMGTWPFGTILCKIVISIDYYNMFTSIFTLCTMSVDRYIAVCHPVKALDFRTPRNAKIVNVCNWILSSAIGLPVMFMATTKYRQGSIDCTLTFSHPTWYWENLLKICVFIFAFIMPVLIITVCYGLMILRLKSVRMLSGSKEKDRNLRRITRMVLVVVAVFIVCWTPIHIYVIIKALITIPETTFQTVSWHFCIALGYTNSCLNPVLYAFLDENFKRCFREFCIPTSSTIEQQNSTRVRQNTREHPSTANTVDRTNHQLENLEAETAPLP
Chain of rat Opioid Receptor, Non-selective Sodium (Na+) Binding, Oprm1 (gene 25601) (P33535 whole entry, looked up): as above
Chain of rat Neurokinin-3 Receptor (NK3), Tacr3 (gene 24808) (P16177 whole entry, looked up): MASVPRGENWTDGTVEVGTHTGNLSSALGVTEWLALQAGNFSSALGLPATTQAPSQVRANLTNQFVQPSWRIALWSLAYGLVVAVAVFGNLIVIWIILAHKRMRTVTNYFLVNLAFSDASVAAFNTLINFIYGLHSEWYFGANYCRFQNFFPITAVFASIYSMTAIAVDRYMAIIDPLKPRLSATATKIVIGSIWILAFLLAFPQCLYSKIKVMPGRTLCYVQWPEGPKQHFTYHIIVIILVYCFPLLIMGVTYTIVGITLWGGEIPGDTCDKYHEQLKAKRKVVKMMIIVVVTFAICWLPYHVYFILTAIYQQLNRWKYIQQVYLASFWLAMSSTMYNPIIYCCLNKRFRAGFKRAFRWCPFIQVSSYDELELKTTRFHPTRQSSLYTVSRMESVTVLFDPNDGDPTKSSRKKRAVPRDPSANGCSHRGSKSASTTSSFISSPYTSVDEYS
Chain of rat Neurokinin-1 Receptor (NK1), Tacr1 (gene 24807) (P14600 whole entry, looked up): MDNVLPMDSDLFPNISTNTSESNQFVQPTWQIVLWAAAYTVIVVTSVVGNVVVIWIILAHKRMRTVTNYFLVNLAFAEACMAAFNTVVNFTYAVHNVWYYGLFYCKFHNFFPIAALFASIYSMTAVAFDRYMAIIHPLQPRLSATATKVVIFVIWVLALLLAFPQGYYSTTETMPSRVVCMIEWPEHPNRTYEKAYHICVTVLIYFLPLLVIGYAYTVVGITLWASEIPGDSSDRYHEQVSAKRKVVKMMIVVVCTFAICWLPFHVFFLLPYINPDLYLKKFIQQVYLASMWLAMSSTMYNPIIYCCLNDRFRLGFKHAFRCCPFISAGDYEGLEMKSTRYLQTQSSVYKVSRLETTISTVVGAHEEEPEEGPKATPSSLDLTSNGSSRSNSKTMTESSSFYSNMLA
Chain of rat Somatostatin Receptor (SST), Sstr1 (gene 25033) (P28646 whole entry, looked up): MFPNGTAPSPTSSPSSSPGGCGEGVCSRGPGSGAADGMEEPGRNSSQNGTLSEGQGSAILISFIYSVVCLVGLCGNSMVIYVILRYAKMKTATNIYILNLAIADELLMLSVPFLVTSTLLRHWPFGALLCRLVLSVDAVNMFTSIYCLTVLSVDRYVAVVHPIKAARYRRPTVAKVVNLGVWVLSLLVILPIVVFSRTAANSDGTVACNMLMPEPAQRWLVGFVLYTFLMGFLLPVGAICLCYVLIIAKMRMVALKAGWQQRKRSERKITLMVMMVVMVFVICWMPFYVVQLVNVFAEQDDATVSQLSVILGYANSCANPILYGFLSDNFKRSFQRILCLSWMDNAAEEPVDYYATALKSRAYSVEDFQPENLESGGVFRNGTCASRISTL
Chain of rat Vasopressin 1 Receptor (V1), Avpr1a (gene 25107) (P30560 whole entry, looked up): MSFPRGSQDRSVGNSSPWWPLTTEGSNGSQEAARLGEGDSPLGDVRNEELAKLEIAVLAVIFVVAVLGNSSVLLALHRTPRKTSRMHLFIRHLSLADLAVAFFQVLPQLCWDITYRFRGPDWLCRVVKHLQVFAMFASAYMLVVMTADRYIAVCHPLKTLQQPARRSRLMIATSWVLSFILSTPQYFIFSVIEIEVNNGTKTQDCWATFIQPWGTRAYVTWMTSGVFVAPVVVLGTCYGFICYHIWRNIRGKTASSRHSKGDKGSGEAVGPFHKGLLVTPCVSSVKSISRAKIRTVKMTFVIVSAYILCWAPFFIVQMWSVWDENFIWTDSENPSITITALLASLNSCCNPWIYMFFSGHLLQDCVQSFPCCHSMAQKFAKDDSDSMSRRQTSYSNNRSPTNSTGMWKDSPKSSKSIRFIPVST

O=C(N[C@H](c1ccccc1)[C@@H]1CN2CCC1CC2)c1c(Cl)ccc(C(F)(F)F)c1Cl
AC50 [1]: 37.5 µM (active) | AC50 [2]: 28.9 µM (active) | AC50 [3]: 37.5 µM (active) | AC50 [4]: 9.3 µM (active)

COP(=S)(OC)SCN1C(=O)c2ccccc2C1=O
AC50 [4]: 31.8 µM (active)

CCOc1cccc(C2(N3CCN(c4ccccc4)CC3)CCC(C)CC2)c1 (configuration not stated)
outcome [5]: inactive

[Cl-].[Cl-].[Hg+2]
AC50 [1]: 14.2 µM (active) | AC50 [2]: 12.9 µM (active) | AC50 [3]: 16.7 µM (active) | AC50 [4]: 13.6 µM (active)

C1=Cc2cccc3cccc1c23
AC50 [6]: 1.11 µM (active)

O=C(O)C1C2CCC(O2)C1C(=O)O (configuration not stated)
AC50 [7]: 3.96 µM (active)
